Compounds without any hit were thinned out: in the full panel of roughly 79,000, 15% have a hit. The source made the active and inactive calls. Cut-off read from the data, not from the text of the source: active = growth inhibition above about 70%; inactive = the rest.

One experiment can be described thus: NCI Yeast Anticancer Drug Screen. Data for the mec2-1 strain (AID 157). As to conditions: S. cerevisiae mec2-1 strain, at 100.0 µM, active compounds read high. In short, it runs like this: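 Test agents were screened against the mec2-1 yeast strain, with defined DNA repair or cell cycle alteration. Growth was scored as inhibition against vehicle-only controls.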
In the case of `O=[N+]([O-])c1cc[n+]([O-])cc1`, the growth inhibition was 99% (active).

Take `CC1(C)CC(=O)C(/C=N/c2nc(-c3ccccc3)cs2)=C(O)C1`: the growth inhibition was 76% (active).

Consider `Nc1nc(N)c2nc(CNc3ccc(C(=O)NC(CCC(=O)O)C(=O)O)cc3F)cnc2n1` (stereo unspecified), for which the growth inhibition is 94% (active).

As for `COC(=O)CC1(O)C(/C=C/c2ccccc2)C(C(=O)OC)C(=O)C(C(=O)OC)C1C(=O)OC` (stereo unspecified), the growth inhibition was 12% (inactive).

For `CC(C)(C)c1ccc(NS(=O)(=O)c2ccc(N)cc2)cc1`, the growth inhibition was 38% (inactive).

For the molecule `CCN(CC)CCNc1ccc([N+](=O)[O-])c2nc3ccccc3c(N)c12`, the growth inhibition was 0% (inactive).

For the molecule `CCCCN(CCCC)C(=O)/C=C/c1ccccc1`, the growth inhibition was 79% (active).

As for `O=c1[nH]c(-c2ccccc2)nc2c1sc1nc3ccccc3n12`, the growth inhibition was -27% (inactive).

As to `O=[N+]([O-])c1ccc2c(c1)/C(=N/N=C1c3ccccc3Cc3ccccc31)c1cc([N+](=O)[O-])cc([N+](=O)[O-])c1-2`, the growth inhibition is 95% (active).

As to `CC(C)C(C)/C=C\C(C)C1CCC2C3=CC=C4CC(O)CCC4(C)C3CCC21C` (stereo unspecified), the growth inhibition was -17% (inactive).

Take `O=C1Nc2ccc(Br)cc2C1=Nc1ccc2c(c1)OCO2`: the growth inhibition was -40% (inactive).

For the molecule `CCCCOCn1c(=O)[nH]c(=O)c2cc(Br)ccc21`, the growth inhibition was -5% (inactive).

Take `Cc1ccc(S/C(=C\C(=O)O)c2ccccc2)cc1`: the growth inhibition is 25% (inactive).

Regarding `O=[N+]([O-])/C=C/c1cc(Cl)c(/C=C/[N+](=O)[O-])cc1Cl`, the growth inhibition is 85% (active).

`Cc1cc(S(=O)(=O)Nc2nnc3cnc4ccccc4n23)c(S)cc1Cl`: the growth inhibition is 54% (inactive).

As for `O=C(/C=C/c1cc(Cl)cc(Cl)c1O)c1cccc(O)c1`, the growth inhibition is 98% (active).

Regarding `NC1CCCCC1N.Nc1c(N=Nc2ccc(-c3ccc(N=Nc4cc(S(=O)(=O)[O-])c5ccccc5c4N)cc3)cc2)cc(S(=O)(=O)[O-])c2ccccc12.[OH3+].[OH3+].[Pt+4]`, the growth inhibition was 77% (active).

Take `COC(=O)CCC(NC(=S)N/N=C(\C)c1ccccn1)C(=O)OC` (stereo unspecified): the growth inhibition was 90% (active).

In the case of `NC(=O)C(=O)NNc1ccccc1`, the growth inhibition is 97% (active).

For the molecule `COc1cc(C2SCC(=O)N2c2ccc(-c3ccc(-n4c(-c5ccccc5)nc5ccccc5c4=O)cc3)cc2)ccc1O` (stereo unspecified), the growth inhibition was 9% (inactive).

Consider `COc1ccc(/C=C/c2sc3ccccc3[n+]2CCCCI)cc1OC`, for which the growth inhibition was 95% (active).

In the case of `Cc1c(C(C)C)cc(OCCO)cc1C(C)C`, the growth inhibition is 15% (inactive).

With `Cc1cc(NCCCCCCCCNc2cc(C)nc3cc(N)ccc23)c2ccc(N)cc2n1`, the growth inhibition was 96% (active).

As to `C=C(Cl)COC(=O)Nc1cccc(Cl)c1`, the growth inhibition is 91% (active).

On to `CC(=O)OC1CC2C(C)(C)C(=O)C=C[C@]2(C)C2CCC3(C)C(=CCC3[C@H](CO)C[C@H](O)C(=O)C(C)(C)O)[C@]12C` (stereo partly specified), for which the growth inhibition was 53% (inactive).

In the case of `COc1ccc(/C=C/C(=O)c2ccccc2)cc1OC`, the growth inhibition was 95% (active).

As for `COc1c(O)c(C=O)c(Br)c(C=O)c1O`, the growth inhibition is 95% (active).

As to `O=[N+]([O-])c1cc(Cl)cnc1Br`, the growth inhibition was 88% (active).

For the molecule `Cc1ccc2c(c1)C1(SC(C)C(=O)N1c1ccc(Cl)cc1)C(=O)N2` (stereo unspecified), the growth inhibition is 99% (active).

With `COc1cc(CSc2ccc(O)cc2)cc(O)c1O`, the growth inhibition is 0% (inactive).

On to `Cc1ccc2c3ccc4c(c3n(C)c2c1)C(=O)C=CC4=O`, for which the growth inhibition was 66% (inactive).

`O=C(Nc1ccc(Cl)cc1)Nc1nnc2nc(C(C(=O)c3cccc([N+](=O)[O-])c3Cl)c3nc4nnc(NC(=O)Nc5ccc(Cl)cc5)n4[nH]c3=O)c(=O)[nH]n12`: the growth inhibition was 68% (inactive).

Regarding `O=C(O)C1CC(c2ccccc2)=NN1c1ccccc1` (stereo unspecified), the growth inhibition is 92% (active).

Turning to `CCCCc1ccc(-n2c(C)c(COC(=O)NC)c(COC(=O)NC)c2C)cc1`, the growth inhibition was 93% (active).

Consider `CCC(=O)c1cc(C(=O)C(=S)SC)cc(C(=O)C(=S)SC)c1`, for which the growth inhibition is 95% (active).

On to `CCn1c(O)c(C=Nc2ccccc2)s/c1=N/Nc1nc(-c2ccccc2)cs1`, for which the growth inhibition is 2% (inactive).

Consider `Cc1ccccc1N=C(NO)c1ccccc1`, for which the growth inhibition was 97% (active).

For `Cc1nc2ccccc2nc1NNc1ccccc1`, the growth inhibition is 22% (inactive).

A short description of a further experiment: NCI Yeast Anticancer Drug Screen. Data for the rad14 strain (AID 159).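 Note: 0% = growth of vehicle-treated control cultures.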 The settings on record: S. cerevisiae rad14 strain growth inhibition; at 1.2 µM; active compounds read high. The gist of the method:
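Yeast cells carrying a defined DNA-repair defect were exposed to compounds, and growth inhibition was calculated relative to vehicle-treated control cultures.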
`O=[N+]([O-])c1cc[n+]([O-])cc1`: the growth inhibition is -2% (inactive).

As for `CC1(C)CC(=O)C(/C=N/c2nc(-c3ccccc3)cs2)=C(O)C1`, the growth inhibition is 3% (inactive).

As for `Nc1nc(N)c2nc(CNc3ccc(C(=O)NC(CCC(=O)O)C(=O)O)cc3F)cnc2n1` (stereo unspecified), the growth inhibition is 0% (inactive).

Regarding `COC(=O)CC1(O)C(/C=C/c2ccccc2)C(C(=O)OC)C(=O)C(C(=O)OC)C1C(=O)OC` (stereo unspecified), the growth inhibition is -4% (inactive).

As for `CC(C)(C)c1ccc(NS(=O)(=O)c2ccc(N)cc2)cc1`, the growth inhibition is 1% (inactive).

`CCN(CC)CCNc1ccc([N+](=O)[O-])c2nc3ccccc3c(N)c12`: the growth inhibition is -8% (inactive).

Consider `CCCCN(CCCC)C(=O)/C=C/c1ccccc1`, for which the growth inhibition was -1% (inactive).

Consider `O=c1[nH]c(-c2ccccc2)nc2c1sc1nc3ccccc3n12`, for which the growth inhibition is -24% (inactive).

With `O=[N+]([O-])c1ccc2c(c1)/C(=N/N=C1c3ccccc3Cc3ccccc31)c1cc([N+](=O)[O-])cc([N+](=O)[O-])c1-2`, the growth inhibition was 16% (inactive).

Regarding `CC(C)C(C)/C=C\C(C)C1CCC2C3=CC=C4CC(O)CCC4(C)C3CCC21C` (stereo unspecified), the growth inhibition was -1% (inactive).

For the molecule `O=C1Nc2ccc(Br)cc2C1=Nc1ccc2c(c1)OCO2`, the growth inhibition is -38% (inactive).

For the molecule `CCCCOCn1c(=O)[nH]c(=O)c2cc(Br)ccc21`, the growth inhibition was -22% (inactive).

Turning to `Cc1ccc(S/C(=C\C(=O)O)c2ccccc2)cc1`, the growth inhibition was -1% (inactive).

With `O=[N+]([O-])/C=C/c1cc(Cl)c(/C=C/[N+](=O)[O-])cc1Cl`, the growth inhibition is 25% (inactive).

Take `Cc1cc(S(=O)(=O)Nc2nnc3cnc4ccccc4n23)c(S)cc1Cl`: the growth inhibition was -1% (inactive).

In the case of `O=C(/C=C/c1cc(Cl)cc(Cl)c1O)c1cccc(O)c1`, the growth inhibition is 31% (inactive).

For `NC1CCCCC1N.Nc1c(N=Nc2ccc(-c3ccc(N=Nc4cc(S(=O)(=O)[O-])c5ccccc5c4N)cc3)cc2)cc(S(=O)(=O)[O-])c2ccccc12.[OH3+].[OH3+].[Pt+4]`, the growth inhibition was 2% (inactive).

For the molecule `COC(=O)CCC(NC(=S)N/N=C(\C)c1ccccn1)C(=O)OC` (stereo unspecified), the growth inhibition is 2% (inactive).

For the molecule `NC(=O)C(=O)NNc1ccccc1`, the growth inhibition was 1% (inactive).

In the case of `COc1cc(C2SCC(=O)N2c2ccc(-c3ccc(-n4c(-c5ccccc5)nc5ccccc5c4=O)cc3)cc2)ccc1O` (stereo unspecified), the growth inhibition is -1% (inactive).

For `COc1ccc(/C=C/c2sc3ccccc3[n+]2CCCCI)cc1OC`, the growth inhibition was -2% (inactive).

As to `Cc1c(C(C)C)cc(OCCO)cc1C(C)C`, the growth inhibition is -3% (inactive).

For the molecule `Cc1cc(NCCCCCCCCNc2cc(C)nc3cc(N)ccc23)c2ccc(N)cc2n1`, the growth inhibition is -40% (inactive).

As to `C=C(Cl)COC(=O)Nc1cccc(Cl)c1`, the growth inhibition is 1% (inactive).

For the molecule `CC(=O)OC1CC2C(C)(C)C(=O)C=C[C@]2(C)C2CCC3(C)C(=CCC3[C@H](CO)C[C@H](O)C(=O)C(C)(C)O)[C@]12C` (stereo partly specified), the growth inhibition was -42% (inactive).

As for `COc1ccc(/C=C/C(=O)c2ccccc2)cc1OC`, the growth inhibition was 3% (inactive).

For `COc1c(O)c(C=O)c(Br)c(C=O)c1O`, the growth inhibition was 1% (inactive).

`O=[N+]([O-])c1cc(Cl)cnc1Br`: the growth inhibition is 4% (inactive).

On to `Cc1ccc2c(c1)C1(SC(C)C(=O)N1c1ccc(Cl)cc1)C(=O)N2` (stereo unspecified), for which the growth inhibition was -3% (inactive).

With `COc1cc(CSc2ccc(O)cc2)cc(O)c1O`, the growth inhibition is 1% (inactive).

Turning to `Cc1ccc2c3ccc4c(c3n(C)c2c1)C(=O)C=CC4=O`, the growth inhibition is -9% (inactive).

For `O=C(Nc1ccc(Cl)cc1)Nc1nnc2nc(C(C(=O)c3cccc([N+](=O)[O-])c3Cl)c3nc4nnc(NC(=O)Nc5ccc(Cl)cc5)n4[nH]c3=O)c(=O)[nH]n12`, the growth inhibition was 0% (inactive).

As to `O=C(O)C1CC(c2ccccc2)=NN1c1ccccc1` (stereo unspecified), the growth inhibition is -19% (inactive).

Turning to `CCCCc1ccc(-n2c(C)c(COC(=O)NC)c(COC(=O)NC)c2C)cc1`, the growth inhibition was -29% (inactive).

As to `CCC(=O)c1cc(C(=O)C(=S)SC)cc(C(=O)C(=S)SC)c1`, the growth inhibition is 1% (inactive).

As for `CCn1c(O)c(C=Nc2ccccc2)s/c1=N/Nc1nc(-c2ccccc2)cs1`, the growth inhibition is 0% (inactive).

On to `Cc1ccccc1N=C(NO)c1ccccc1`, for which the growth inhibition is 0% (inactive).

As to `Cc1nc2ccccc2nc1NNc1ccccc1`, the growth inhibition is -3% (inactive).

The values are drawn from PubChem BioAssay (NCI).
